# The full data set covers some 7,900 targets. This sample favours those with a hit. About 0.6% of all pairs of compound and target were hits.
# Compound: CC1=C(C2=C(C=C1)C(=O)C3=CC=CC=C3N2CCCN)C
# Test: log2 fold change, soluble protein after heating vs DMSO (PISA); higher = thermal stabilisation; K562 cells, 10 uM, 30 min; active = over 0.2 and 3.5 SD of the protein, either way, in both replicates (recomputed)
# In short: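 Soluble protein was defined as the supernatant after 21,000xg for 90 min. It came from K562 cells at 2×10^6 cells/mL given 10 μM compound for 30 min, heated in aliquots for 3 min across 48°C-58°C, pooled, and extracted in PBS with 0.5% NP-40 at 4°C, and was quantified by TMTpro 16plex LC-MS/MS with equalised channel sums. Thermal stability against control samples, from duplicates, is reported as log2 fold change.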
# Sequence of UniProt Q9H300 (Q9H300 whole entry, looked up): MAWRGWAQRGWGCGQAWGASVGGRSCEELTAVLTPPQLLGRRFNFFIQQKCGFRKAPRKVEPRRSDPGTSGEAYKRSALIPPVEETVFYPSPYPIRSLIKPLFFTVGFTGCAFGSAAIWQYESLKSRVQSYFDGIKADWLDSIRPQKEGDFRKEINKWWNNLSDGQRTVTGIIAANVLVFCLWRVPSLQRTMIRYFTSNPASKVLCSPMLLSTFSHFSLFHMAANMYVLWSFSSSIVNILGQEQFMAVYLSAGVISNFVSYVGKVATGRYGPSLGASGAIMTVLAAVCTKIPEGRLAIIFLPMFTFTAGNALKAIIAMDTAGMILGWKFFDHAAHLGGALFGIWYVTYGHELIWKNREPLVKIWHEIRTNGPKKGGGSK
# Sequence of UniProt O60256 (O60256 whole entry, looked up): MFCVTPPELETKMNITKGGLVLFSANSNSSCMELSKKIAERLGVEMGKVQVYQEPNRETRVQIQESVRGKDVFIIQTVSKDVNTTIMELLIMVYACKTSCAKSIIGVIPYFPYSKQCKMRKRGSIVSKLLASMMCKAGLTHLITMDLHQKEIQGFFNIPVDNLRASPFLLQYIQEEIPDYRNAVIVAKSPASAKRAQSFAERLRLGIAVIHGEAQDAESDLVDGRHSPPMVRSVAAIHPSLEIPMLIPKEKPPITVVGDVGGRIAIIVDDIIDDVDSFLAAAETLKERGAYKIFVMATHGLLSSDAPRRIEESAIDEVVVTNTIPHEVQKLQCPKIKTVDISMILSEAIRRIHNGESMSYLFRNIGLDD
# Sequence of UniProt P42338 (P42338 whole entry, looked up): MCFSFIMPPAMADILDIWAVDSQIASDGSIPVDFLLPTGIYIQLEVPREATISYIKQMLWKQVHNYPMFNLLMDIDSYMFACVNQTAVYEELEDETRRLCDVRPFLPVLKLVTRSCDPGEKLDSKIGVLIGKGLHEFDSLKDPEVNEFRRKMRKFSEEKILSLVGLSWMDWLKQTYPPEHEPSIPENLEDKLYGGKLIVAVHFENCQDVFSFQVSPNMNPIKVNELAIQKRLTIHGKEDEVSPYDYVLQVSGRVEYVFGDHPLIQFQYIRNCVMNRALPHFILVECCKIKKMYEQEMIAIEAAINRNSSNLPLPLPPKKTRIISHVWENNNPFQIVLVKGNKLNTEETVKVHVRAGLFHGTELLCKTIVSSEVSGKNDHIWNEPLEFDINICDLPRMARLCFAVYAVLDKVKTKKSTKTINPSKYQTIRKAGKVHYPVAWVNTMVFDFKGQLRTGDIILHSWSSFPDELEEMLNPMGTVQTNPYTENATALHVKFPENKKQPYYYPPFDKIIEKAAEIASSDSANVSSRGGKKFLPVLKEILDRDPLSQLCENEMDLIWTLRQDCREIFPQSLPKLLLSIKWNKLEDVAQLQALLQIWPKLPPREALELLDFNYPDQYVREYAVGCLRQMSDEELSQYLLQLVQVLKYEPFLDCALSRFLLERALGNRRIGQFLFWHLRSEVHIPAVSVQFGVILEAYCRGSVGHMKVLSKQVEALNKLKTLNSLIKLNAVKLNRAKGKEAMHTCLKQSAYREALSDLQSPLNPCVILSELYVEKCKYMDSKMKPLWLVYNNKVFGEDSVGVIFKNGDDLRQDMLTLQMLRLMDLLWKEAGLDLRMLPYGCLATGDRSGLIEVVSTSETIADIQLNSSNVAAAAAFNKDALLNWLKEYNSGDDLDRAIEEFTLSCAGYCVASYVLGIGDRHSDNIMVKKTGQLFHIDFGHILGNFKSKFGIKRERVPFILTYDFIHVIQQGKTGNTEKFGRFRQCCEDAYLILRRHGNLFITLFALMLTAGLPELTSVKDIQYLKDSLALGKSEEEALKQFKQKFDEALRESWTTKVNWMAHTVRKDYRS
# Sequence of UniProt O43242 (O43242 whole entry, looked up): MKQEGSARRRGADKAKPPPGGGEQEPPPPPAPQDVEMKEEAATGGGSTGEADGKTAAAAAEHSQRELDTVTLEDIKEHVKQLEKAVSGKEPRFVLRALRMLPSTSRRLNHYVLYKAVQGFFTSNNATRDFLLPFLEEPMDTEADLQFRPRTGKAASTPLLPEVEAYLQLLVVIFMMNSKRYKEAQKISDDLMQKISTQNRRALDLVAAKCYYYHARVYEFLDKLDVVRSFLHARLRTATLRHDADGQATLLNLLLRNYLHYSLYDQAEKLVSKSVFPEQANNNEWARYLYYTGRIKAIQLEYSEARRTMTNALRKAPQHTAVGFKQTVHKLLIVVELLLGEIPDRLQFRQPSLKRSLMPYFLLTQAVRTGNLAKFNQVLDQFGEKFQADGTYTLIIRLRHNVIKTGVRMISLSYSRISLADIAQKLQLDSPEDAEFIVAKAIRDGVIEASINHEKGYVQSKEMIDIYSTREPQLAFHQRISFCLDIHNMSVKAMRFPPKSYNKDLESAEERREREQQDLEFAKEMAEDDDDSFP
# Sequence of UniProt P46019 (P46019 whole entry, looked up): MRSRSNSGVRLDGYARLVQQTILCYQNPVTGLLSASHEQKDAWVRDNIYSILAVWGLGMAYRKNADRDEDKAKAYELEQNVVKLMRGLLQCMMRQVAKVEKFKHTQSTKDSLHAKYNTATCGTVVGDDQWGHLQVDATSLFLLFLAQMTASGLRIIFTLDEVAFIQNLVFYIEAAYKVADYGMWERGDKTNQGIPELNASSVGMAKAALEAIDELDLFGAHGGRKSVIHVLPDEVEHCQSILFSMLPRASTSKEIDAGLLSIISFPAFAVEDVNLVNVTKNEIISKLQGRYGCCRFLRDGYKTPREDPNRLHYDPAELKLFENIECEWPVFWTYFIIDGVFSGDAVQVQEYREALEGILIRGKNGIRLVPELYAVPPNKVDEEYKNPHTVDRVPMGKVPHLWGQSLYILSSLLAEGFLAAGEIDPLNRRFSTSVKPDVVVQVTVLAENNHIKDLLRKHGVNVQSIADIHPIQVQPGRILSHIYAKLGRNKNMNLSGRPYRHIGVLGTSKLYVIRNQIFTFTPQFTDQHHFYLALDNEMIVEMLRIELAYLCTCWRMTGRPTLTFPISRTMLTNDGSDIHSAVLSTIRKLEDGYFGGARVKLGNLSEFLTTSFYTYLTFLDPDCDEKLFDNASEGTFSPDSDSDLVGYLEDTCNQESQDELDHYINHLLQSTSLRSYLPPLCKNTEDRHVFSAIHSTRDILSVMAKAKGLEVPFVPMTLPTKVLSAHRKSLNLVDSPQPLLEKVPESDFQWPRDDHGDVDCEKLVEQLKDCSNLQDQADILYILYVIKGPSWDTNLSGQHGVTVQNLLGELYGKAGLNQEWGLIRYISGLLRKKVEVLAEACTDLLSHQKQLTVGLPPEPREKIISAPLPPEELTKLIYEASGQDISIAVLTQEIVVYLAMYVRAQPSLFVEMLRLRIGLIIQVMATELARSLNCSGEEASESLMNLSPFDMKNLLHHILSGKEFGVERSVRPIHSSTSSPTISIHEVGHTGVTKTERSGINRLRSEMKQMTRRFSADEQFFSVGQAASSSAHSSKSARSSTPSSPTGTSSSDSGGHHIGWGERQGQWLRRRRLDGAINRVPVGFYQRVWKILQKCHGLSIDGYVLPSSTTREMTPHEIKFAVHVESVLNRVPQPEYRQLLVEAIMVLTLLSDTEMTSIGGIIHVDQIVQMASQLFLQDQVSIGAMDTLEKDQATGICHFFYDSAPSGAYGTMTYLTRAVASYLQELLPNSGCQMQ
# Sequence of UniProt Q92968 (Q92968 whole entry, looked up): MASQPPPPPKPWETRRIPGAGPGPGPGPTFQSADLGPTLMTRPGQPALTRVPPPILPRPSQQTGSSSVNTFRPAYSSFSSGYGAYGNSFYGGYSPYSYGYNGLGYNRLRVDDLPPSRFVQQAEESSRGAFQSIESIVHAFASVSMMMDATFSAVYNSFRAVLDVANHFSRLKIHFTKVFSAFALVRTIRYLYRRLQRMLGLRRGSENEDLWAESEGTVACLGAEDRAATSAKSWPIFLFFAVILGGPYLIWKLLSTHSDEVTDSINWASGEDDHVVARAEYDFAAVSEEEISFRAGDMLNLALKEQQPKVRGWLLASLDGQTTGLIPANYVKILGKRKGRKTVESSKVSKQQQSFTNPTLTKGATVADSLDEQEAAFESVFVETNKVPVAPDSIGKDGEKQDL
# Sequence of UniProt Q9UHX1 (Q9UHX1 whole entry, looked up): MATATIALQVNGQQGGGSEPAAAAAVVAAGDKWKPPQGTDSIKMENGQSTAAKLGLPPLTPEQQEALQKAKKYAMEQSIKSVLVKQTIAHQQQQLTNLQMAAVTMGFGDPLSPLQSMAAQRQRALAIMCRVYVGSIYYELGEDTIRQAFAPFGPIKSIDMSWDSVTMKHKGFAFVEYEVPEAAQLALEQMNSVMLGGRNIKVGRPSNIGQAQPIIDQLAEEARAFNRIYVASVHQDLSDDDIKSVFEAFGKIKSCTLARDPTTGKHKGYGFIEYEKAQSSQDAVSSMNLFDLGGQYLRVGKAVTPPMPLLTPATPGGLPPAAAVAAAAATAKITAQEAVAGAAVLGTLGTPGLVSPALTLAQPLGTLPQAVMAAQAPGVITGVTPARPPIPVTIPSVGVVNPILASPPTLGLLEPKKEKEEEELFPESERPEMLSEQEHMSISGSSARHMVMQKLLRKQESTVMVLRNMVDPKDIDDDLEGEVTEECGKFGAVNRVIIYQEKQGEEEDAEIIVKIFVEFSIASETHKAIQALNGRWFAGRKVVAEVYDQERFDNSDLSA
# Sequence of UniProt P28070 (P28070 whole entry, looked up): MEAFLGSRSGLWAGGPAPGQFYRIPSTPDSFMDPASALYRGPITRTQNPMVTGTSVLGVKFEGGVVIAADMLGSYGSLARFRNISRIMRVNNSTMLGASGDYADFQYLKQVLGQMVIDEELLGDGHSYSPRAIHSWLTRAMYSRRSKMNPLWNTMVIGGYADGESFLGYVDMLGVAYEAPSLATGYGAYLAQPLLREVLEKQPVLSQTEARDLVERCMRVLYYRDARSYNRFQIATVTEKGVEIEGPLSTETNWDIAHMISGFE
row,Target,log2 fold change
1,PSMD3 (UniProt O43242),0.039 (inactive)
2,PARL (UniProt Q9H300),0.017 (inactive)
3,PEX13 (UniProt Q92968),0.024 (inactive)
4,PURA (UniProt Q00577),-0.792 (active)
5,PSMB4 (UniProt P28070),0.018 (inactive)
6,PIK3CB (UniProt P42338),0.041 (inactive)
7,PPP2R5C isoform 4 (UniProt Q13362),-0.032 (inactive)
8,PUF60 (UniProt Q9UHX1),0.016 (inactive)
9,PRKACA (UniProt P17612),-0.034 (inactive)
10,PRPSAP2 (UniProt O60256),0.063 (inactive)
11,PHKA2 (UniProt P46019),0.028 (inactive)
12,PTPN12 (UniProt Q05209),0.004 (inactive)
13,RAB11FIP1 (UniProt Q6WKZ4),0.041 (inactive)
